Screens (PubChem)
M4 ag: CHRM4 agonism in calcium assay; P08173; CHO-K1 hM4/Gqi5, Fluo-8 calcium fluorescence; vehicle 0%, full acetylcholine response 100%; activation, % at 3 µM; 360,000 compounds, 0.14% hits; AID 624127;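 active = activation above the run mean over all test wells plus 3 SD, cut at about 32% in these data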;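 also: peak over basal fluorescence ratio per well then scaled between controls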
Target sequence (P08173 whole entry, looked up): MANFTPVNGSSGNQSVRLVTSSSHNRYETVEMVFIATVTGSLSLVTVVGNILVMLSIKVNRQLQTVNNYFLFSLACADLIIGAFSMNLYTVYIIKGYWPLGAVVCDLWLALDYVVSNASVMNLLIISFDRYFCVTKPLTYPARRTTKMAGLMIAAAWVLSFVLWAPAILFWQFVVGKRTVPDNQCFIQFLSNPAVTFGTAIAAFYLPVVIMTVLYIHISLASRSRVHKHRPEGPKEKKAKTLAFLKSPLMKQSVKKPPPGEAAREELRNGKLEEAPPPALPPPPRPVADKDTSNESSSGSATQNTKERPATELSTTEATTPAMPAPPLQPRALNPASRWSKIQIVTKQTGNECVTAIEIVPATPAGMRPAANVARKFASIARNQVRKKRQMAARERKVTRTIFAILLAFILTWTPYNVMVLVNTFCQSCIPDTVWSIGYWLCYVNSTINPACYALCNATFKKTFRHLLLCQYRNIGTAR
CHRM1 PAM: human CHRM1 positive allosteric modulation; 360,000 compounds, 0.088% hits; activation, % at 3 µM; CHO-K1 hM1, Fluo-8 calcium fluorescence, ACh EC20; 0% = ACh EC20, 100% = maximal ACh; P11229; in the data active = activation above about 19%, passing the limit was not always enough
CHRM4 antagonist: antagonists of human muscarinic M4 receptor (CHRM4) | CHO-hM4 cells, ACh EC80, Fluo-8 calcium fluorescence | inhibition, % at 3 µM | 360,000 compounds, 0.73% hits;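 active = inhibition above its plate's cutoff, the mean inhibition of sample wells plus 3 SD, cut at about 27% in these data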
CHRM4 PAM: positive allosteric modulators of human muscarinic M4 receptor; P08173; CHO-K1 hM4/Gqi5, Fluo-8 calcium fluorescence, ACh EC20; 0% = ACh EC20, 100% = maximal ACh; activation, % at 3 µM; 360,000 compounds, 0.4% hits;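 active = activation above its plate's cutoff, the mean activation of sample wells plus 3 SD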
M1 ag: agonists of human M1 muscarinic receptor; P11229; CHO-K1 hM1, Fluo-8 calcium fluorescence, agonist mode; 0% DMSO, 100% acetylcholine EC100; activation, % at 3 µM; 360,000 compounds, 0.33% hits; AID 588814;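 active = activation above the run's mean compound activation plus 3 SD, cut at about 16% in these data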;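 also: peak over basal fluorescence ratio within a 140 s kinetic read after compound addition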
CHRM1 antagonist: blocks human M1 muscarinic receptor | CHO-K1 hM1, Fluo-8 calcium fluorescence, ACh EC80 antagonist | AID 588852 | 360,000 compounds, 1.3% hits | inhibition, % at 3 µM;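 active = percent inhibition above its own plate's cutoff, namely the mean of that plate's compound wells plus 3 SD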;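 also: peak over basal fluorescence ratio during 140 s after agonist addition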
Numbers stand for hits; 0 = inactive; - = not tested or not shown. Only some compounds are listed: those with a hit (about 2.2% of all), similar ones and a draw of the others.

SMILES	M4 ag	CHRM1 PAM	CHRM4 antagonist	CHRM4 PAM	M1 ag	CHRM1 antagonist
CSc1ccc(C(=O)c2[nH]c(=O)[nH]c2C)cc1	0	0	0	0	0	0
Cc1ccc(/C=c2\sc3nc(-c4ccco4)nn3c2=O)o1	0	0	0	0	0	0
O=C(CSc1ccc(Cl)cc1)N1CCCC1	0	0	0	0	0	0
COc1ccccc1-c1ccc(/C=C2/C=C(C)OC2=O)o1	0	0	0	0	0	0
CCN1CCN(CC(=O)N2c3ccccc3Sc3ccccc32)CC1	0	0	31.4	0	0	76.3
Oc1ccc(Cl)cc1CNCC1CCCCC1	0	0	0	0	0	0
CN(C)CCNC=C(C(=O)Nc1ccc(Cl)cc1Cl)C(=O)Nc1ccc(Cl)cc1Cl	0	0	0	0	0	0
COC(=O)/C(=C\Nc1cccc(Cl)c1C)c1ncc(C(F)(F)F)cc1Cl	0	0	0	0	0	0
c1ccc(CNc2ncnc3scc(-c4cccs4)c23)nc1	0	0	0	0	0	29.5
COCCCn1cc(C(=O)c2cc(Br)ccc2O)cc(C#N)c1=O	0	0	0	0	0	0
O=C(NCc1cccc(Cl)c1)c1cc(COc2ccc3ncccc3c2)on1	0	0	0	0	0	0
CC(=O)N1c2ccccc2Oc2cc3ccccc3cc21	0	0	0	0	0	0
c1ccc(OCCN2CCNCC2)cc1	0	0	0	0	0	0
COc1cccc(CN2CCN(C(c3ccccc3)c3ccccc3)CC2)c1O	0	0	0	0	0	90.5
CC(=O)Nc1cccc(NC(=O)Cc2nc(-c3ccccc3)sc2-c2ccc(C)cc2)c1	0	0	0	0	0	0
CC(NC(=O)Cc1ccccc1)c1nc2ccccc2[nH]1 (stereo not given)	0	0	0	0	0	0
c1ccc(CNc2nc(-c3ccccc3)nc3ccccc23)cc1	0	0	0	0	0	0
NC(Cc1ccc(Cl)cc1)c1csc(Nc2ccc(-c3ccccc3)nn2)n1 (stereo not given)	38.1	0	0	0	0	0
COc1ccc(Cn2c(-c3ccc(Br)cc3)c[n+]3ccccc23)cc1	0	0	0	0	0	42
Cc1ncsc1CCOC(=O)c1ccc(Cl)cc1	0	0	0	24	0	0
Cc1ccccc1OCC(=O)OCn1nnc2ccccc2c1=O	0	0	0	0	0	0
COc1ccc(-n2c(-c3ccc(Cl)cc3)c[n+]3c2CCc2ccccc2-3)cc1	0	0	0	0	0	0
Cc1cc(=O)n2[nH]c(-c3ccc(C(C)(C)C)cc3)cc2n1	0	0	0	0	0	0
COc1ccc(C(=O)Nc2ccc(S(=O)(=O)N3CCc4ccccc43)cc2)cc1	0	0	41.5	0	0	0
CCOC(=O)N1CCN(C(=O)c2ccc3nc(N4CCCCC4)sc3c2)CC1	0	0	0	0	0	0
SMILES	M4 ag	CHRM1 PAM	CHRM4 antagonist	CHRM4 PAM	M1 ag	CHRM1 antagonist
O=C(Cc1ccc(S(=O)(=O)N2CCOCC2)s1)N1CCN(S(=O)(=O)c2ccccc2[N+](=O)[O-])CC1	0	0	0	0	0	31.6
CCN(CC)CC#CCOC(c1ccccc1)c1ccccc1	0	0	30	0	0	94
CCNCCOC(c1ccccc1)c1ccccc1	0	0	0	0	0	26
O=C(c1cccc(S(=O)(=O)N2CCN(c3ccccc3)CC2)c1)N1CC=C(c2ccccc2)CC1	0	0	0	0	0	0
Cc1ccc(-c2nc3sc(C(N)=O)c(N)c3c3c2CCCC3)cc1	0	0	99.5	0	0	0
CC(C)N(Cc1nccn1C)C(=O)CC1C(=O)NCCN1Cc1ccc(F)cc1 (stereo not given)	0	0	0	0	0	0
CC(C)NC(=O)C1(C)CN(S(C)(=O)=O)CC(=O)N1Cc1cccs1 (stereo not given)	0	-	0	25	-	-
CCCCCCCCCCOC(=O)Cn1c(COc2ccc(Cl)cc2)[n+](C)c2ccccc21	0	0	0	0	0	43.0
CCOC(=O)CCc1c(C)c2ccc(OCC(=O)N(CC)CC)c(C)c2oc1=O	0	0	35.7	0	0	0
Cc1ccc(OCC(=O)Nc2ccccc2-c2ccccc2)cc1	0	0	0	0	0	0
Cc1sc2ncnc(N3CCC(C(=O)N(C)CC(=O)Nc4ccccc4Br)CC3)c2c1C	0	0	0	0	0	35
COc1ccccc1-c1ccc(/C=C2\C=CC(=O)O2)o1	0	0	0	0	27.0	0
COc1ccc(C(=O)O)cc1NC(=S)NC(=O)Cc1ccc(Cl)cc1	0	0	0	0	0	0
O=C(c1ccccc1)N1CCN=C1SCc1ccc([N+](=O)[O-])cc1	0	0	28.9	0	0	0
O=C(O)Cc1n[nH]c(=O)c2ccccc12	0	0	0	0	0	0
O=c1c2ccc([N+](=O)[O-])cc2ncn1CCOc1ccccc1	0	0	0	0	0	36.4
Cc1ccc(NC(=O)Nc2ccc(F)c(Cl)c2)cc1	0	0	0	0	0	36
CCOC(=O)NCc1ccccc1	0	0	0	0	0	0
Cc1ccc(CCNC(=O)CN2CCN(Cc3ccccc3F)C2=O)cc1	0	0	0	30.1	0	0
Cc1ccc([N+](=O)[O-])c(OCCCN2CCC(Cc3ccccc3)CC2)c1	39.4	0	0	0	0	75.8
O=C(COc1ccccc1Cl)c1ccc[nH]1	0	0	0	0	0	29.1
COC(C#CCCN(C)C)(c1ccccc1)c1ccccc1	0	0	35	0	0	99
CC(=O)Nc1cccc(C(=O)/C=C/c2ccc(N(C)C)cc2)c1	67.9	0	38.9	0	113.4	55.5
CN1CCC(N(C)C(=S)Nc2ccc(F)cc2)CC1	0	0	0	0	0	0
CN(C(=O)c1ccccc1OCc1ccc(Cl)cc1)c1ccccc1	0	0	0	0	0	74.9
COc1cccc(-c2c(C(=O)N/N=C(\C)c3cccs3)nnn2-c2nonc2N)c1	0	0	0	0	34.4	0
Cc1cc(C)n2ncc(C(=O)NCCc3ccccc3)c2n1	0	0	0	0	0	0
C[C@H](NC(=O)c1ccccc1Cl)C(=O)Nc1ccccc1F	0	0	75	0	0	0
CC(C)CC1=NN2C(=N)/C(=C\c3coc4ccccc4c3=O)C(=O)N=C2S1	63	0	0	0	125	45
O=C(COC(=O)/C=C/c1ccccc1[N+](=O)[O-])Nc1ccc(OC(F)F)cc1	0	0	0	0	0	0
